Measurements taken from PubChem BioAssay AID652126 (The Scripps Research Institute Molecular Screening Center, 2013).
Out of some 370,000 compounds screened, about 3,700 (1%) were called active.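 Rule for the calls: active = activation above the mean over all tested compounds plus 3 SD (cut at about 0.9% in these data); inactive = the rest.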 Shown is part of a subset that was picked to be rich in actives.

Each compound was assayed on Nuclear hormone receptor DAF-12 (Strongyloides stercoralis) (assay: ssDAF-12 driven luciferase reporter activation – cell-based, luminescence, HEK293, GRIP1 co-expression, lit1-tk-luc, primary screen (AID 652126;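 note: 0% = DMSO-only wells and 100% = 3 µM delta7-dafachronic acid wells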)). Details: HEK293 ssDAF-12/GRIP1 lit1-tk-luc reporter, at 6.8 µM, stronger effect = higher value, % of 3 µM dafachronic acid response.

Row | SMILES | activation
1 | CCS(=O)(=O)c1cc([N+](=O)[O-])c(Sc2ccccc2N)s1 | 0.94% (active)
2 | CCCCCCCCNS(=O)(=O)/C=C/c1cc(C)ccc1CNC(=O)OC(C)(C)C | -2.15% (inactive)
3 | CCC(=O)/C(=C(/O)c1ccccc1)c1nc2ccccc2[nH]1 | 0.91% (active)
4 | COC(=O)C[C@@H]1CC[C@H]2[C@@H](COc3ccc(NS(=O)(=O)CC(F)(F)F)cc3C(=O)N2C)O1 | -1.22% (inactive)
5 | C=C(C)C1CC23C(=O)C4(C(=O)c5ccccc5)C[C@@]5(C)CCC(CC2C1(C)C)(C4=O)C35OC (stereo not given in full) | -1.03% (inactive)
6 | O=C(CCCCCN1C(=O)C2C3C=CC(C3)C2C1=O)Nc1ccccn1 (stereo not given) | -1.93% (inactive)
7 | Cc1ccnc(-n2sc3ccccc3c2=O)n1 | 0.16% (inactive)
8 | COc1ccc(-n2c(SCC(=O)Nc3ccc(C)c(Cl)c3)nc3ccccc3c2=O)cc1 | -2.01% (inactive)
9 | CCCC[C@H]1C2CC(OC(=O)NCc3ccccc3)C(C2)[C@H]2CCCCN21 (stereo not given in full) | -1.06% (inactive)
10 | Clc1ccc(-n2c(COc3ccccc3)nnc2SCc2nc3ccccc3[nH]2)cc1 | -1.69% (inactive)
11 | O=C(Nc1ccc2sc3ccccc3c(=O)c2c1)c1ccccc1Cl | 1.16% (active)
12 | NC(=O)c1c(Nc2nc3c(F)cccc3s2)sc2c1CCCC2 | 1.29% (active)
13 | CCOC(=O)c1cccc(NC(=O)CN(C)S(=O)(=O)c2ccc(-c3cocn3)s2)c1 | 0.72% (inactive)
14 | O=C(CN1C(=O)C2C3C=CC(C3)C2C1=O)Nc1nc(-c2ccccn2)cs1 (stereo not given) | 0.32% (inactive)
15 | COC(=O)c1sccc1N/N=C(\C)c1ccc(F)c(Cl)c1 | -1% (inactive)
16 | O=C(Nc1ccccc1C(=O)N1CCOCC1)c1ccc(Cl)cc1 | -1.32% (inactive)
17 | CN(CCO)S(=O)(=O)c1ccc2c(c1)C(=O)c1cc(S(=O)(=O)N(C)CCO)ccc1-2 | -1.38% (inactive)
18 | COc1ccccc1OCc1nnc(SCC(N)=O)n1-c1ccccc1 | -1.54% (inactive)
19 | COc1ccc(-n2c(SCC(=O)Nc3ccc4cn[nH]c4c3)nnc2-c2cccnc2)cc1 | -1.16% (inactive)
20 | CC(C)(C)OC(=O)NCCc1ccccc1/C=C/S(=O)(=O)NCc1ccc(F)cc1 | -0.76% (inactive)
21 | CC(=O)Nc1ccc(OC[C@@H](O)CN2CCC(C(O)(c3ccccc3)c3ccccc3)CC2)cc1 | -0.46% (inactive)
22 | CN(C(N)=NC(=O)/C=C/c1ccccc1)C(C#Cc1ccccc1)Cc1ccccc1 (stereo not given) | -1.31% (inactive)
23 | Cc1ccc(-n2cc3ccc([N+](=O)[O-])cc3n2)cc1 | 1.77% (active)
24 | CC(=O)O[C@@]1(C(C)=O)CCC2[C@H]3C=C(C)C4=CC(=O)CC[C@@]4(C)C3CC[C@]21C (stereo not given in full) | -1.19% (inactive)
25 | Cc1cccc2c1N(CCOc1ccccc1)C(=O)C2=O | -1.52% (inactive)
